Source: PubChem BioAssay
The sample as a whole holds a higher share of hits than the screen did.
PD-1 reverse act = activators reversing PD-1 mediated T-cell inhibition | primary human CD4 T cells, PD-L1 beads, CellTiter-Glo 96 h | activation, % (test concentration not listed) | 29,000 tested, under 10 active | AID 2316; call rule not given here;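 note: 0% = median vehicle wells and 100% = positive control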
NOMO-1 viab = STK33 inhibitor candidate reducing NOMO-1 cell viability | 37,000 tested, 7.5% active | inhibition, % (test concentration not listed) | NOMO-1 AML viability, CellTiter-Glo luminescence, 72 h; in the data active = inhibition above about 80%; inconclusive = no clear call, values can overlap the other calls
STK33 inh = blocks human STK33 kinase activity. inhibition, % at 12.5 µM. 27,000 tested, 0.44% active. ADP-Glo luminescence, MBP substrate; in the data active = inhibition above about 20%; inconclusive = no clear call, values can overlap the other calls
Target sequence (Q9BYT3 whole entry, looked up): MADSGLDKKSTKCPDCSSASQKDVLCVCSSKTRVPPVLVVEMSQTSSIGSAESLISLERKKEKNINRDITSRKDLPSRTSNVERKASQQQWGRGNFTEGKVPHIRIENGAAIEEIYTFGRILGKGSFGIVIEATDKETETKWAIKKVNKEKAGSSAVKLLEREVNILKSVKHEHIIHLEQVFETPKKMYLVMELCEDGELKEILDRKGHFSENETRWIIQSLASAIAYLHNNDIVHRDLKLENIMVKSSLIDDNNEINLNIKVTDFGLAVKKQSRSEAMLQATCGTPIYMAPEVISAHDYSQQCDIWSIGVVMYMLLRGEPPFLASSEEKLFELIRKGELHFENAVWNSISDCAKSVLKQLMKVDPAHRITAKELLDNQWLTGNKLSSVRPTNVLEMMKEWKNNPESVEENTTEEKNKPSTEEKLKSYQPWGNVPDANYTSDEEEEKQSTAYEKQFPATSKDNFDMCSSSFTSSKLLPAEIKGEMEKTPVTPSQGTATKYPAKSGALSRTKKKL
Active calls of the source: *; ? = inconclusive; nt = not tested or not shown.

SMILES | PD-1 reverse act | NOMO-1 viab | STK33 inh
C[C@@H]1CN([C@H](C)CO)C(=O)c2cc(NC(=O)Nc3ccc(C(F)(F)F)cc3)ccc2O[C@@H]1CN(C)C(=O)Nc1ccc2c(c1)OCO2 | -1.2 | 95.3* | nt
CCCn1c(=N)n(CC(O)c2ccccc2)c2ccccc21 (centres undefined) | -0.3 | -13.7 | nt
C[C@@H]1O[C@@H](O[C@@H]2[C@@H](O)[C@H](O[C@@H]3[C@@H](O)[C@H](C)O[C@@H](O[C@H]4[C@H](O[C@H]5CC[C@@]6(C)C(CC[C@]7(C)C6CC=C6[C@@H]8CC(C)(C)CC[C@]8(C(=O)O)CC[C@]67C)[C@]5(C)CO)OC[C@H](O)[C@@H]4O)[C@@H]3O)O[C@H](CO)[C@H]2O[C@@H]2O[C@H](CO)[C@@H](O[C@@H]3OC[C@@H](O)[C@H](O)[C@H]3O)[C@H](O)[C@H]2O)[C@H](O)[C@H](O)[C@H]1O (some centres undefined) | -6.1 | 114.2* | -3.0
Cc1csc2sc(-c3ccnc(SCC(=O)NCc4ccccc4)n3)c(C)c12 | -1.6 | 112.9* | nt
C=C(C)C(=O)O[C@H]1[C@H]2C(=C)C(=O)O[C@@H]2C[C@@H](C)[C@@H]2O[C@@H]2C(=O)[C@](C)(O)[C@@H]1OC(C)=O | -19.7 | 122.2* | -3.1
C=C1C(=O)O[C@@H]2/C=C(/C)CC/C=C(/C=O)C[C@@H](OC(=O)CC(C)C)C12 (some centres undefined) | nt | nt | -0.7
Cc1cc2c(c(Sc3ccc(Cl)cc3)n1)C(=O)NC2=O | -7.7 | ? | 0.2
Cc1ccc(S(=O)(=O)N(C)C[C@H]2Oc3ccc(NC(=O)Nc4ccc5c(c4)OCO5)cc3CC(=O)N([C@@H](C)CO)C[C@@H]2C)cc1 | -0.8 | 22.5 | 8.8
O=C(CCNc1ccc2c(c1)oc1ccccc12)c1ccc([N+](=O)[O-])cc1 | -5.5 | 22.2 | -5.2
Cc1ccc(NC(=O)CSC2CC(=O)N(c3ccc(F)cc3)C2=O)cc1Cl (centres undefined) | -2.0 | 20.2 | -1.0
CN(C)CC(O)Cn1c2ccc(Br)cc2c2cc(Br)ccc21 (centres undefined) | nt | 113.7* | 8.0
CC(C)[C@@H]1CC[C@@]2(C)CCC[C@@](C)(O)[C@@H]2[C@H]1OC(=O)/C=C/c1ccccc1 | -3.6 | 53.6 | -2.1
O=C(CSc1nnc(-c2cccc(Cl)c2)n1-c1ccccc1)Nc1ccccc1 | nt | -2.8 | -0.6
O=C1C(C=NC(CO)(CO)CO)=C(O)c2ccccc21 | 0.5 | 32.8 | nt
CCOC(=O)CNc1n[nH]c(=O)[nH]c1=O | 1.0 | 23.8 | nt
O=C(O)C1CC(O)CN1S(=O)(=O)c1ccc(Cl)cc1 (centres undefined) | 2.7 | 22.3 | -4.4
CC(C)CCCC(C)(O)c1ccc(C(=O)O)cc1O (centres undefined) | 1.0 | -1.3 | -0.8
Cc1ccc(S(=O)(=O)N(C)C[C@H]2Oc3ccc(NC(=O)Nc4ccc5c(c4)OCO5)cc3CC(=O)N([C@@H](C)CO)C[C@H]2C)cc1 | -1.2 | 47.8 | 4.1
C[C@H]1CN([C@@H](C)CO)C(=O)Cc2cc(NC(=O)Nc3ccc(C(F)(F)F)cc3)ccc2O[C@@H]1CN(C)C(=O)NC1CCCCC1 | 0.1 | 11.8 | -2.6
C[C@@H]1CN([C@@H](C)CO)C(=O)c2cccc(NC(=O)Nc3ccc(F)cc3)c2O[C@@H]1CN(C)C(=O)Nc1cccc2ccccc12 | -3.9 | 96.0* | nt
C[C@H](CO)N1C[C@H](C)[C@@H](CN(C)Cc2ccc(Oc3ccccc3)cc2)Oc2ccc(NC(=O)Nc3cccc4ccccc34)cc2C1=O | -2.7 | 103.5* | nt
C[C@@H]1CN([C@H](C)CO)C(=O)Cc2cc(NC(=O)Cc3ccccc3)ccc2O[C@@H]1CN(C)Cc1ccc(Cl)c(Cl)c1 | -4.1 | 127.3* | 3.3
C[C@@H]1CN([C@H](C)CO)C(=O)c2cc(NC(=O)Nc3cccc4ccccc34)ccc2O[C@@H]1CN(C)Cc1ccc(Cl)c(Cl)c1 | -5.4 | 100.6* | nt
O=C(Oc1ccc2ccccc2c1)c1ccccc1S(=O)(=O)c1ccccc1[N+](=O)[O-] | -3.9 | 33.9 | -1.0
C[C@H]1CN([C@@H](C)CO)C(=O)Cc2cc(NC(=O)Nc3ccc(C(F)(F)F)cc3)ccc2O[C@@H]1CN(C)Cc1ccc(C(F)(F)F)cc1 | -2.5 | 126.1* | -1.4
SMILES | PD-1 reverse act | NOMO-1 viab | STK33 inh
Cc1ccc(-c2noc(CN(C(=O)c3ccccc3-c3ccccc3)C(C)C)n2)cc1 | nt | 87.4* | 0.4
Cc1cc[n+](Cc2ccccn2)c(N)c1 | 0.9 | 8.5 | nt
COc1ccc(S(=O)(=O)N(C)C[C@@H]2Oc3ccc(NC(=O)Nc4ccc(C(F)(F)F)cc4)cc3CC(=O)N([C@H](C)CO)C[C@H]2C)cc1 | nt | -12.9 | 6.6
Cc1noc(C)c1S(=O)(=O)Nc1ccc2c(c1)C(=O)N([C@@H](C)CO)C[C@@H](C)[C@@H](CN(C)Cc1ccc(Oc3ccccc3)cc1)O2 | -0.9 | 101.8* | nt
Cc1ccc(NC(=O)c2ccc(CSc3ncnc4nc[nH]c34)cc2)cc1 | 0.0 | -1.5 | nt
Cc1cc(OCc2ccc(Br)cc2)nc(-c2ccccc2O)n1 | 0.6 | 0.1 | nt
CCOC(=O)CSc1nncc(=O)[nH]1 | 0.1 | 23.2 | -1.7
COc1ccc(CN(C)C[C@@H]2Oc3ccc(NC(=O)Nc4cccc5ccccc45)cc3C(=O)N([C@@H](C)CO)C[C@H]2C)cc1 | -0.3 | 25.9 | nt
COc1ccc(NC(=O)Nc2ccc3c(c2)CC(=O)N([C@@H](C)CO)C[C@H](C)[C@@H](CN(C)S(=O)(=O)c2ccc(F)cc2)O3)cc1 | -0.6 | -9.3 | 2.5
CCN(CC)CCCC(C)Nc1c2ccc(Cl)cc2nc2ccc(OC)cc12 (centres undefined) | nt | 114.1* | 32.8*
Cn1c(SCC(=O)Nc2ccc(Br)c(Cl)c2)nnc1-c1ccccc1F | -3.6 | 34.7 | -0.5
CCOc1ccc2c(c1)-c1c(ssc1=S)C(C)(C)N2C | -1.7 | 86.3* | nt
C[C@H]1CN([C@@H](C)CO)C(=O)Cc2cc(NS(=O)(=O)c3ccc(F)cc3)ccc2O[C@H]1CN(C)CC1CCCCC1 | -6.0 | 114.7* | 0.8
COc1ccc(NC(=O)CCSc2nnc3scc(-c4ccc(C)cc4)n23)cc1 | -0.8 | 8.0 | -0.3
N#CNC(=NC1CCCCC1)NC1CCCCC1 | -0.3 | 3.6 | nt
C[C@@H]1CN([C@@H](C)CO)C(=O)Cc2cc(NC(=O)Cc3ccccc3)ccc2O[C@@H]1CN(C)Cc1ccc(Cl)c(Cl)c1 | -4.6 | 108.5* | 5.3
CCn1c(SCC(=O)c2ccc(Br)cc2)nnc1-c1cccc(N)c1 | 1.7 | 38.0 | 2.2
C[C@@H]1CN([C@H](C)CO)C(=O)c2cccc(NC(=O)Nc3ccc4c(c3)OCO4)c2O[C@H]1CN(C)Cc1ccc(C(F)(F)F)cc1 | nt | 103.7* | nt
Cc1cc(OCC(=O)Nc2cc(-c3nc4ccccc4o3)ccc2C)ccc1Cl | -3.6 | 43.3 | 1.7
Oc1ccc(Cl)c2cccnc12 | nt | 110.0* | -3.0
C/C=C/C(O)C(C)CC(C)C(OC(=O)CCC(=O)O)C(C)/C=C/C=C/C=C(\C)C(=O)O (centres undefined) | -2.7 | ? | -4.6
C[C@@H]1CN([C@H](C)CO)C(=O)c2cccc(NC(=O)c3nc4ccccc4s3)c2O[C@@H]1CN(C)CC1CCCCC1 | -2.0 | 32.5 | nt
CC(C)(C)C(=O)Nc1ccccc1Cc1ccccc1 | 0.7 | -5.8 | -0.6
CS(=O)(=O)N(CC(=O)Nc1cc(Cl)c(Cl)cc1Cl)C1CCCCC1 | 0.6 | 0.6 | 1.0
C[C@H](CO)N1C[C@H](C)[C@H](CN(C)Cc2ccc(C(=O)Nc3ccccc3N)cc2)Oc2ccc(N(C)C)cc2C1=O | -2.2 | 110.6* | nt
CC(C)NC(=O)Nc1ccc2c(c1)CC(=O)N([C@H](C)CO)C[C@@H](C)[C@@H](CN(C)CC1CCCCC1)O2 | 1.9 | 8.5 | 0.4
Nc1cc(N)nc(SCC(=O)N(c2ccccc2)c2ccccc2)n1 | nt | 13.3 | 2.1
COc1ccc([C@@H]2CC(=O)c3c(O)cc(O)cc3O2)cc1O | 1.8 | -12.3 | 0.8
CN1C(=O)C(Cc2ccccc2)(c2ccccc2)c2ccccc21 (centres undefined) | -1.8 | 48.5 | nt
O=C(/C=C/CCc1ccccc1)CCc1ccccc1 | -3.4 | 121.3* | -1.5
